Whole data set: some 68,000 sequences, median “fluorescence intensity (a.u.)” near 9,100, cut for the highest 2% near 16,000. The entries come from a sample that favours the highest values as a whole.

Chain of OsWRKY34 (Q0JBA9 entry or part of it): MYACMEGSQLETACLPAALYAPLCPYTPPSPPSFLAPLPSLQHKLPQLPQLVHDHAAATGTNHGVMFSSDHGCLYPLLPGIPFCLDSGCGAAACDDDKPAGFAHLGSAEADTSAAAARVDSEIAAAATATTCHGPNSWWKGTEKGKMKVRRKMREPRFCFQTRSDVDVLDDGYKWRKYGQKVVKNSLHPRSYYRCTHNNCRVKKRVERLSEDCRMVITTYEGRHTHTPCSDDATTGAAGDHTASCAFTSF

This experiment has as its target OsWRKY34 (Oryza sativa, UniProt Q0JBA9 1-250). Description: protein-binding microarray (RPBM); PBS, 2% BSA, 51.3 ng/ul salmon testes DNA, 50 uM zinc acetate, 200 nM TF, 25 C, 1 h; high values mean tight binding. The note with it: protein: recombinant; tags: N-terminal polyhistidine and DsRed monomer fusion (pET32a); label: CyDye5-dUTP incorporated in the synthesized complementary strand; 3' TTTTT single-stranded linker to array surface; dsDNA, one strand shown. In a few lines: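 The binding signal is fluorescence intensity per array feature (arbitrary units). Readings came from an Axon 4000B scanner after a washed, 2% BSA-blocked, double-stranded custom Agilent array had been incubated for 1 h at 25 °C with 200 nM protein and 50 µM zinc acetate. The protein was a Ni–NTA-purified transcription factor fused N-terminally to polyhistidine and DsRed, expressed in E. coli BL21-CodonPlus.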
For the sequence “ATAATAGGGTTATTCATAATATGGCAGGGTTTTTGGTTAGCGGAGTCACCTAGTGCAG”, the binding signal was 10300 fluorescence intensity (a.u.).

For the sequence “GAACGGTCAAACATGTGTTAAAAAGTCAACGGTGTTAAACCGGAGTCACCTAGTGCAG”, the binding signal was 9470 fluorescence intensity (a.u.). For “AATTCCGGTGGTTCACCGCCGGTGAGGGTTGGAGGAGGGGCGGAGTCACCTAGTGCAG”, the binding signal was 8160 fluorescence intensity (a.u.).

With “CTTTTGTGCTCATCTGAACTTCTGAAGTATCATAAAGAAGCGGAGTCACCTAGTGCAG”, the binding signal is 31400 fluorescence intensity (a.u.). Then “TTAACTTTTACTCTAATTTATTCTCCTGTACCTTTTTATACGGAGTCACCTAGTGCAG”, with 8250 fluorescence intensity (a.u.); and “ACTTTTTAACCAACGTTTGACCATTCGTCTTATTCAAATTCGGAGTCACCTAGTGCAG”, with 10600 fluorescence intensity (a.u.). Then “GGAGGCCTAGGTGGTGGTGGTGGTCTTGGTGGAGGAGGGGCGGAGTCACCTAGTGCAG”, with 28600 fluorescence intensity (a.u.). Take “TTTAGCACGTATTTGACCGTTCGTCTTATTCAAAAACTTTCGGAGTCACCTAGTGCAG”: the binding signal is 8790 fluorescence intensity (a.u.).

Consider “TTTGACATCATTGACTTTTTAGCACATATTTGACCGTTCGCGGAGTCACCTAGTGCAG”, for which the binding signal is 14400 fluorescence intensity (a.u.). Turning to “CATCCATCGTATCCACCGCCGTCGCCTTCCATCCTCCCCGCGGAGTCACCTAGTGCAG”, the binding signal was 8040 fluorescence intensity (a.u.).

Take “ATACTAGTCCATTCGAGTTGAAACGTTCAGTGAACAGCTACGGAGTCACCTAGTGCAG”: the binding signal is 8030 fluorescence intensity (a.u.).

As to “TCGTCTCCGGCCTTTTCTTGCTCTCCTCGTCTTCTTCCTCCGGAGTCACCTAGTGCAG”, the binding signal was 13200 fluorescence intensity (a.u.). Then “ATCTGGGTTCTTTTTTTTTCTTTTTTTGCCGGGTTTTTTTCGGAGTCACCTAGTGCAG”, with 14800 fluorescence intensity (a.u.); and “GCCGGATCCAGATCTCCACCGCCTCGCCTCGCCGCGCCGCCGGAGTCACCTAGTGCAG”, with 10400 fluorescence intensity (a.u.); and “CTTTTGGTCTTCCCTTTCTTTTCTTCTTCTTCTTCTTCTTCGGAGTCACCTAGTGCAG”, with 10400 fluorescence intensity (a.u.). Then “GGCGGGGCGGCGGAGGTGGTGGTGGGGAGGGCGAGAGATGCGGAGTCACCTAGTGCAG”, with 23400 fluorescence intensity (a.u.); and “AGAGATCGGGGTTTGGTTTTTTGGAGGGGAGAGCGGAGTGCGGAGTCACCTAGTGCAG”, with 10200 fluorescence intensity (a.u.); and “GTTTTTCCTCTCTGCTTGTAACGCGTGATGTAAAATTTTCCGGAGTCACCTAGTGCAG”, with 11000 fluorescence intensity (a.u.). For the sequence “CCCGTCAACGCCACCTCACCGTTGACGTTGCCACTCTCTTCGGAGTCACCTAGTGCAG”, the binding signal was 16800 fluorescence intensity (a.u.). Then “GTTTGTCGTAGTAGTTTATTTTTGACACCGGCTTTCAAATCGGAGTCACCTAGTGCAG”, with 9880 fluorescence intensity (a.u.). Consider “ATATACAGATTTCGATCGGCGACGTTAGTGATCAGCTGGGCGGAGTCACCTAGTGCAG”, for which the binding signal is 35200 fluorescence intensity (a.u.).

For the sequence “ATGTTTGACGCTGTTGACTTTTTTAAACATATTTGACTCTCGGAGTCACCTAGTGCAG”, the binding signal is 21500 fluorescence intensity (a.u.).

On to “GAACTTTTCCTGGATGGTGATCCTTCTTTTGGCCTTCTTTCGGAGTCACCTAGTGCAG”, for which the binding signal was 10500 fluorescence intensity (a.u.).

With “CACACCACACACTGATGCAACGGCACTTAAGCGCACGAAGCGGAGTCACCTAGTGCAG”, the binding signal is 8060 fluorescence intensity (a.u.).

Turning to “AGGGAGGGAGGGAGGAGGAAGGAGGACTGACATGTGGGCCCGGAGTCACCTAGTGCAG”, the binding signal is 9250 fluorescence intensity (a.u.). To “TTGCAACGGATTTTACTGGGCTTATGGGCTTCTTTTATTGCGGAGTCACCTAGTGCAG” belongs 9700 fluorescence intensity (a.u.); to “GGGAAATTGGGTAATTAATTAATTATGTGAAAGGGGTGGGCGGAGTCACCTAGTGCAG”, 12800 fluorescence intensity (a.u.).

On to “GGTGTTTGGTTGGAGGGATTAAAGTGGGGCTAAACTTTAGCGGAGTCACCTAGTGCAG”, for which the binding signal was 9950 fluorescence intensity (a.u.). Then “CCACACCACAGTCGCCTCTCTCCTCTTTCACCGAGAAGCGCGGAGTCACCTAGTGCAG”, with 8150 fluorescence intensity (a.u.); and “CGCCGTTTAGTTTTTACTAACGTTTGACCATTTTTCTTATCGGAGTCACCTAGTGCAG”, with 11700 fluorescence intensity (a.u.); and “TGTATAGTTTAGGGGTGAAGATTTCTGGTTTTGTGGTTAACGGAGTCACCTAGTGCAG”, with 11500 fluorescence intensity (a.u.). To “TATTACTTCCTTCGTTTCAAAATGTTTGATACCGTTGACTCGGAGTCACCTAGTGCAG” belongs 12000 fluorescence intensity (a.u.). To “CTTGGAGGTGGTTCAGGTGGAGGCGGCGGTCTCGGAGGTGCGGAGTCACCTAGTGCAG” belongs 9240 fluorescence intensity (a.u.); to “CGCTCCTCGCGGCCGCCGCCGCCGCCTCCCTCCTCGCCTTCGGAGTCACCTAGTGCAG”, 8660 fluorescence intensity (a.u.); to “TAGATGATGCTGTTAACTTTTTCTCACATGTTTGACCATTCGGAGTCACCTAGTGCAG”, 12700 fluorescence intensity (a.u.).

As for “CTTTTTAATCAACGTTTGACCATTCGTCTTATTCAATTTTCGGAGTCACCTAGTGCAG”, the binding signal was 10900 fluorescence intensity (a.u.). To “CTTTCTTATTGACTATTTTATTATTTGAGGTCATTTAGGGCGGAGTCACCTAGTGCAG” belongs 9310 fluorescence intensity (a.u.); to “AGCTATATTACTCACCTTCTCTCTTTAAGCCTGTCTAGTACGGAGTCACCTAGTGCAG”, 10300 fluorescence intensity (a.u.).

In the case of “GCAAGATCTCCATGATGCGACAGCTCTACCGTTACAATTACGGAGTCACCTAGTGCAG”, the binding signal was 8100 fluorescence intensity (a.u.). As for “GGGGTGAACATTTCTTTCTTTCTGGTATTGTGGTTGAGGGCGGAGTCACCTAGTGCAG”, the binding signal is 19300 fluorescence intensity (a.u.). Then “GGTTGGTTTCTTTCGTTGGATTGTTTCGAGCCAGGGTTTCCGGAGTCACCTAGTGCAG”, with 16900 fluorescence intensity (a.u.); and “AAACAGTTTGACTTTGACTAAAGTTAAAACGTCTTATAACCGGAGTCACCTAGTGCAG”, with 10900 fluorescence intensity (a.u.); and “CTGATTTTCATTTGAGAACAAAGTTTCTACGCATATTACCCGGAGTCACCTAGTGCAG”, with 8240 fluorescence intensity (a.u.). Then “TTCGGGTTCAATTTCAGGTTCAGTCGCTTGCTTGGTGCTTCGGAGTCACCTAGTGCAG”, with 8960 fluorescence intensity (a.u.); and “TAATACTTTATGCGTGACTTATCTTTTTAAATTTTTTTCACGGAGTCACCTAGTGCAG”, with 8970 fluorescence intensity (a.u.); and “TTGTTAATGCTAATTTTATCAACATGTGCTTTTCTTTTTACGGAGTCACCTAGTGCAG”, with 9500 fluorescence intensity (a.u.). To “GATCCGCATCACTGATTCACTGCACTTCGCCCGCCGTCTGCGGAGTCACCTAGTGCAG” belongs 9810 fluorescence intensity (a.u.).

Source of the values: publication PMC7819943, “Rice protein-binding microarrays: a tool to detect cis-acting elements near promoter regions in rice”.
